# Experimental data published in PubChem BioAssay (NCI).
# The panel holds about 79,000 compounds, 15% with a hit somewhere; the sample as a whole holds those more often. Values without a mark were called inactive. The source made the active and inactive calls. No stated cut-off is given here; in the data, active means growth inhibition above about 70%; inactive means the rest.
# Experiments:
# [1] = NCI Yeast Anticancer Drug Screen. Data for the rad52 strain (AID 147);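 further: 0% = growth of vehicle-treated control cultures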; settings: S. cerevisiae rad52 mutant growth inhibition, active compounds read high
# Procedure, shortened: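 Read-out: growth inhibition versus vehicle-treated controls. Cells were a DNA repair-deficient yeast strain treated with compounds.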
# [2] = NCI Yeast Anticancer Drug Screen. Data for the wt1 strain (AID 149);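 further: 0% = growth of vehicle-treated wt1 cultures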; settings: S. cerevisiae wt1 strain (SPY 50644) growth inhibition, active compounds read high
# Procedure, shortened: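 wt1 strain grown with compound or vehicle; inhibition taken from the growth difference.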
# [3] = NCI Yeast Anticancer Drug Screen. Data for the rad50EPP+ strain (AID 151);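 further: 0% = growth of vehicle-treated control cultures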; settings: S. cerevisiae rad50 mutant strain, active compounds read high
# Procedure, shortened: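 Growth inhibition read against vehicle controls in rad50EPP+ yeast, a strain altered in DNA damage repair, after compound exposure.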
# [4] = NCI Yeast Anticancer Drug Screen. Data for the mgt1 strain (AID 153); settings: S. cerevisiae mgt1 mutant growth inhibition, active compounds read high
# Procedure, shortened: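 mgt1 yeast grown with test compound; read-out is growth inhibition versus vehicle-treated cultures.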
# [5] = NCI Yeast Anticancer Drug Screen. Data for the rad50 strain (AID 155);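 further: 0% = growth of vehicle-only cultures of the same strain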; settings: S. cerevisiae rad50 strain growth inhibition, active compounds read high
# Procedure, shortened: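 DNA repair mutant yeast, compound exposure, growth read-out; inhibition is taken relative to vehicle.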
# [6] = NCI Yeast Anticancer Drug Screen. Data for the mec2-1 strain (AID 157); settings: S. cerevisiae mec2-1 strain, active compounds read high
# Procedure, shortened: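 Yeast mec2-1 mutant treated with compound. Readout: growth inhibition vs vehicle controls.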
# [7] = NCI Yeast Anticancer Drug Screen. Data for the rad14 strain (AID 159);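 further: 0% = growth of vehicle-treated control cultures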; settings: S. cerevisiae rad14 strain growth inhibition, active compounds read high
# Procedure, shortened: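 DNA repair-defective yeast, compound-exposed; % growth inhibition derived by comparison with vehicle-treated controls.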
# [8] = NCI Yeast Anticancer Drug Screen. Data for the CLN2oe strain (AID 163);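 further: 0% = growth of vehicle-only control cultures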; settings: S. cerevisiae CLN2oe strain, active compounds read high
# Procedure, shortened: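 Read-out: yeast growth inhibition, expressed relative to vehicle-only controls. The strain bears an engineered cell-cycle alteration.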
# [9] = NCI Yeast Anticancer Drug Screen. Data for the cln2 rad14 strain (AID 165);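 further: 0% = growth equal to vehicle treated cultures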; settings: S. cerevisiae cln2 rad14 strain, active compounds read high
# Procedure, shortened: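 cln2 rad14 yeast strain; compound exposure; growth inhibition read vs vehicle controls.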
# [10] = NCI Yeast Anticancer Drug Screen. Data for the bub3 strain (AID 167); settings: S. cerevisiae bub3 mutant strain, active compounds read high
# Procedure, shortened: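 In this screen, a yeast mutant lacking normal mitotic checkpoint function is challenged with compound. Relative growth versus vehicle gives the inhibition value.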
# [11] = NCI Yeast Anticancer Drug Screen. Data for the wt2 strain (AID 169);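 further: 0% = growth of vehicle-treated yeast cultures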; settings: S. cerevisiae wt2 strain growth inhibition, active compounds read high
# Procedure, shortened: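 Read-out: growth inhibition versus vehicle-treated control cultures after compound exposure of the yeast strain.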
# [12] = NCI Yeast Anticancer Drug Screen. Data for the mlh1 strain (AID 171);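 further: 0% = growth of vehicle-treated control cultures of the same strain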; settings: S. cerevisiae mlh1 strain growth inhibition, active compounds read high
# Procedure, shortened: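 Read-out: growth inhibition versus vehicle controls. Strain: engineered yeast with a defined DNA repair or cell cycle defect, compound-treated.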
# [13] = NCI Yeast Anticancer Drug Screen. Data for the sgs1 strain (AID 173);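 further: 0% = growth of vehicle-only control cultures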; settings: S. cerevisiae sgs1 mutant, active compounds read high
# Procedure, shortened: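 Read-out: yeast growth inhibition relative to vehicle controls, following compound exposure of a strain with a defined DNA repair/cell cycle alteration.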
# [14] = NCI Yeast Anticancer Drug Screen. Data for the mlh1 rad18 strain (AID 175); settings: S. cerevisiae mlh1 rad18 strain growth inhibition, active compounds read high
# Procedure, shortened: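 Yeast w/ defined DNA-repair lesions; compound exposure; growth vs vehicle controls → % inhibition.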
# [15] = NCI Yeast Anticancer Drug Screen. Data for the rad18 strain (AID 177); settings: S. cerevisiae rad18 mutant growth inhibition, active compounds read high
# Procedure, shortened: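 Readout: growth inhibition vs vehicle controls. Cells: genetically altered yeast strain, DNA repair defect.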
# [16] = at 5.0 µM (retest, dose inferred, filed as 0.5)
# [17] = at 50.0 µM (retest, dose inferred, filed as 5.0)
compound,measurement,setting,value
COc1cc(NCCCCNCC(C)(C)C)c2ncccc2c1,growth inhibition,[1]; at 1.2 µM,-3%
same,growth inhibition,[1]; at 3.7 µM,1%
same,growth inhibition,[1]; at 11.0 µM,8%
same,growth inhibition,[1]; at 33.0 µM,14%
same,growth inhibition,[1]; at 100.0 µM,26%
same,growth inhibition,[2]; at 1.2 µM,-2%
same,growth inhibition,[2]; at 3.7 µM,1%
same,growth inhibition,[2]; at 11.0 µM,4%
same,growth inhibition,[2]; at 33.0 µM,0%
same,growth inhibition,[2]; at 100.0 µM,1%
same,growth inhibition,[3]; at 1.2 µM,-8%
same,growth inhibition,[3]; at 3.7 µM,-12%
same,growth inhibition,[3]; at 11.0 µM,-16%
same,growth inhibition,[3]; at 33.0 µM,-19%
same,growth inhibition,[3]; at 100.0 µM,-17%
same,growth inhibition,[4]; at 1.2 µM,0%
same,growth inhibition,[4]; at 3.7 µM,3%
same,growth inhibition,[4]; at 11.0 µM,6%
same,growth inhibition,[4]; at 33.0 µM,14%
same,growth inhibition,[4]; at 100.0 µM,2%
same,growth inhibition,[5]; at 1.2 µM,-5%
same,growth inhibition,[5]; at 3.7 µM,1%
same,growth inhibition,[5]; [16],11%
same,growth inhibition,[5]; at 11.0 µM,6%
same,growth inhibition,[5]; at 33.0 µM,10%
same,growth inhibition,[5]; [17],25%
same,growth inhibition,[5]; at 50.0 µM,59.9%
same,growth inhibition,[5]; at 100.0 µM,35%
same,growth inhibition,[6]; at 1.2 µM,-3%
same,growth inhibition,[6]; at 3.7 µM,-4%
same,growth inhibition,[6]; [16],-3%
same,growth inhibition,[6]; at 11.0 µM,0%
same,growth inhibition,[6]; at 33.0 µM,2%
same,growth inhibition,[6]; [17],16%
same,growth inhibition,[6]; at 50.0 µM,18%
same,growth inhibition,[6]; at 100.0 µM,13%
same,growth inhibition,[7]; at 1.2 µM,-1%
same,growth inhibition,[7]; at 3.7 µM,8%
same,growth inhibition,[7]; at 11.0 µM,29%
same,growth inhibition,[7]; at 33.0 µM,32%
same,growth inhibition,[7]; at 100.0 µM,28%
same,growth inhibition,[8]; at 1.2 µM,0%
same,growth inhibition,[8]; at 3.7 µM,2%
same,growth inhibition,[8]; at 11.0 µM,12%
same,growth inhibition,[8]; at 33.0 µM,25%
same,growth inhibition,[8]; at 100.0 µM,39%
same,growth inhibition,[9]; [16],5%
same,growth inhibition,[9]; [17],33%
same,growth inhibition,[9]; at 50.0 µM,51.6%
same,growth inhibition,[10]; at 1.2 µM,-2%
same,growth inhibition,[10]; at 3.7 µM,-2%
same,growth inhibition,[10]; [16],3%
same,growth inhibition,[10]; at 11.0 µM,0%
same,growth inhibition,[10]; at 33.0 µM,19%
same,growth inhibition,[10]; [17],20%
same,growth inhibition,[10]; at 50.0 µM,70.9% (active)
same,growth inhibition,[10]; at 100.0 µM,37%
same,growth inhibition,[11]; at 1.2 µM,-1%
same,growth inhibition,[11]; at 3.7 µM,-1%
same,growth inhibition,[11]; at 11.0 µM,3%
same,growth inhibition,[11]; at 33.0 µM,5%
same,growth inhibition,[11]; at 100.0 µM,5%
same,growth inhibition,[12]; at 1.2 µM,-3%
same,growth inhibition,[12]; at 3.7 µM,-1%
same,growth inhibition,[12]; at 11.0 µM,5%
same,growth inhibition,[12]; at 33.0 µM,12%
same,growth inhibition,[12]; at 100.0 µM,16%
same,growth inhibition,[13]; at 1.2 µM,-3%
same,growth inhibition,[13]; at 3.7 µM,-2%
same,growth inhibition,[13]; at 11.0 µM,6%
same,growth inhibition,[13]; at 33.0 µM,15%
same,growth inhibition,[13]; at 100.0 µM,20%
same,growth inhibition,[14]; [16],-1%
same,growth inhibition,[14]; [17],31%
same,growth inhibition,[14]; at 50.0 µM,37.1%
same,growth inhibition,[15]; at 1.2 µM,-5%
same,growth inhibition,[15]; at 3.7 µM,0%
same,growth inhibition,[15]; at 11.0 µM,7%
same,growth inhibition,[15]; at 33.0 µM,8%
same,growth inhibition,[15]; at 100.0 µM,16%
CC(=O)Oc1ccc2c(c1)Cc1cc(N3C(=O)C=CC3=O)ccc1-2,growth inhibition,[1]; at 1.2 µM,10%
same,growth inhibition,[1]; at 3.7 µM,29%
same,growth inhibition,[1]; at 11.0 µM,73% (active)
same,growth inhibition,[1]; at 33.0 µM,96% (active)
same,growth inhibition,[1]; at 100.0 µM,95% (active)
same,growth inhibition,[2]; at 1.2 µM,1%
same,growth inhibition,[2]; at 3.7 µM,12%
same,growth inhibition,[2]; at 11.0 µM,35%
same,growth inhibition,[2]; at 33.0 µM,93% (active)
same,growth inhibition,[2]; at 100.0 µM,97% (active)
same,growth inhibition,[3]; at 1.2 µM,81% (active)
same,growth inhibition,[3]; at 3.7 µM,96% (active)
same,growth inhibition,[3]; at 11.0 µM,98% (active)
same,growth inhibition,[3]; at 33.0 µM,97% (active)
same,growth inhibition,[3]; at 100.0 µM,92% (active)
same,growth inhibition,[4]; at 1.2 µM,7%
same,growth inhibition,[4]; at 3.7 µM,19%
same,growth inhibition,[4]; at 11.0 µM,58%
same,growth inhibition,[4]; at 33.0 µM,98% (active)
same,growth inhibition,[4]; at 100.0 µM,95% (active)
same,growth inhibition,[5]; at 1.2 µM,7%
same,growth inhibition,[5]; at 3.7 µM,32%
same,growth inhibition,[5]; [16],27%
same,growth inhibition,[5]; at 11.0 µM,83% (active)
same,growth inhibition,[5]; at 33.0 µM,96% (active)
same,growth inhibition,[5]; [17],99% (active)
same,growth inhibition,[5]; at 50.0 µM,46.1%
same,growth inhibition,[5]; at 100.0 µM,93% (active)
same,growth inhibition,[6]; at 1.2 µM,15%
same,growth inhibition,[6]; at 3.7 µM,30%
same,growth inhibition,[6]; [16],44%
same,growth inhibition,[6]; at 11.0 µM,72% (active)
same,growth inhibition,[6]; at 33.0 µM,97% (active)
same,growth inhibition,[6]; [17],99% (active)
same,growth inhibition,[6]; at 50.0 µM,47.7%
same,growth inhibition,[6]; at 100.0 µM,97% (active)
same,growth inhibition,[7]; at 1.2 µM,10%
same,growth inhibition,[7]; at 3.7 µM,25%
same,growth inhibition,[7]; at 11.0 µM,61%
same,growth inhibition,[7]; at 33.0 µM,98% (active)
same,growth inhibition,[7]; at 100.0 µM,97% (active)
same,growth inhibition,[8]; at 1.2 µM,1%
same,growth inhibition,[8]; at 3.7 µM,12%
same,growth inhibition,[8]; at 11.0 µM,35%
same,growth inhibition,[8]; at 33.0 µM,92% (active)
same,growth inhibition,[8]; at 100.0 µM,96% (active)
same,growth inhibition,[9]; [16],7%
same,growth inhibition,[9]; [17],98% (active)
same,growth inhibition,[9]; at 50.0 µM,24.2%
same,growth inhibition,[10]; at 1.2 µM,-9%
same,growth inhibition,[10]; at 3.7 µM,1%
same,growth inhibition,[10]; [16],8%
same,growth inhibition,[10]; at 11.0 µM,37%
same,growth inhibition,[10]; at 33.0 µM,94% (active)
same,growth inhibition,[10]; [17],98% (active)
same,growth inhibition,[10]; at 50.0 µM,48.6%
same,growth inhibition,[10]; at 100.0 µM,97% (active)
same,growth inhibition,[11]; at 1.2 µM,1%
same,growth inhibition,[11]; at 3.7 µM,15%
same,growth inhibition,[11]; at 11.0 µM,46%
same,growth inhibition,[11]; at 33.0 µM,98% (active)
same,growth inhibition,[11]; at 100.0 µM,96% (active)
same,growth inhibition,[12]; at 1.2 µM,13%
same,growth inhibition,[12]; at 3.7 µM,24%
same,growth inhibition,[12]; at 11.0 µM,74% (active)
same,growth inhibition,[12]; at 33.0 µM,98% (active)
same,growth inhibition,[12]; at 100.0 µM,97% (active)
same,growth inhibition,[13]; at 1.2 µM,16%
same,growth inhibition,[13]; at 3.7 µM,33%
same,growth inhibition,[13]; at 11.0 µM,79% (active)
same,growth inhibition,[13]; at 33.0 µM,98% (active)
same,growth inhibition,[13]; at 100.0 µM,97% (active)
same,growth inhibition,[14]; [16],67%
same,growth inhibition,[14]; [17],98% (active)
same,growth inhibition,[14]; at 50.0 µM,40.6%
same,growth inhibition,[15]; at 1.2 µM,10%
same,growth inhibition,[15]; at 3.7 µM,30%
same,growth inhibition,[15]; at 11.0 µM,85% (active)
same,growth inhibition,[15]; at 33.0 µM,96% (active)
same,growth inhibition,[15]; at 100.0 µM,95% (active)
